According to PubChem BioAssay (Tox21):
Several values for one entry are separate records, joined by “and”; a condition that tells them apart may be missing. Equal entries are not always repeated. Records with an inconclusive call do not appear. Where a call stands in place of a potency, no number is given. Some structures have more than one record in an assay (separate samples or runs), and their calls can disagree. Activity calls are given as the source filed them. Unless noted, calls come from the whole dose curve; as a rule, active = well fitted curve in the direction sought with a large enough effect in the repeat runs; inconclusive = weak or mixed curves; inactive = no such curve, though single readings can be large; an effect the other way counts as inactive or inconclusive.

Tests used:
[1] = qHTS assay to test for compound auto fluorescence at 535 nm (green) in HEK293 cells (AID 720680)
[2] = qHTS assay to test for compound auto fluorescence at 535 nm (green) in HEK293 cell free culture (AID 720682)
How it was run: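 Using fluorescein as calibrant, autofluorescence was quantified at 485/535 nm in cell-free DMEM containing 10% FBS after pintool addition of compound or vehicle.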

[3] = qHTS assay to test for compound auto fluorescence at 590 nm (red) in HepG2 cell free culture (AID 720684)
How it was run: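 Rose Bengal sodium served as the reference for red signal. Test compounds were dispensed into serum-containing MEM (10% FBS) without cells, and plates were read at 540/590 nm.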

[4] = qHTS assay to test for compound auto fluorescence at 460 nm (blue) in HepG2 cell free culture (AID 720685)
How it was run: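 Cell-free plates of MEM plus 10% FBS received 23 nL compound or DMSO vehicle; blue-channel (405/460 nm) intensity scored against triamterene as reference fluorophore.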

[5] = qHTS assay to test for compound auto fluorescence at 535 nm (green) in HepG2 cell free culture (AID 720686)
[6] = qHTS assay to test for compound auto fluorescence at 460 nm (blue) in HepG2 cells (AID 720687)
How it was run: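 HepG2 cells in MEM with 10% FBS, attached overnight at 37 C, were exposed to compound or DMSO for 1 hr at 37 C, 5% CO2. Blue fluorescence was read at 405/460 nm, with triamterene as reference fluorophore.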

[7] = qHTS assay to identify small molecule antagonists of the glucocorticoid receptor (GR) signaling pathway - cell viability counter screen (AID 720693); note: nearly all actives have a fitted effect of over 55% in size
[8] = qHTS assay for identifying genotoxic compounds that show differential cytotoxicity against isogenic chicken DT40 cell lines with known DNA damage response pathways - wild type cell line (AID 743012); note: nearly all actives have a fitted effect of over 60% in size; note: potency is the fitted concentration of half-maximal effect
How it was run: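 Cytotoxicity in repair-proficient parental chicken DT40 cells serves as the comparator for Rad54/Ku70- and Rev3-deficient lines. Cells were exposed to compounds for 40 h at 37 C/5% CO2, and ATP-based luminescence (CellTiter-Glo) measured viability.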

[9] = qHTS assay for identifying genotoxic compounds that show differential cytotoxicity against isogenic chicken DT40 cell lines with known DNA damage response pathways - Rev3 mutant cell line (AID 743014); note: nearly all actives have a fitted effect of over 55% in size; note: potency is the fitted concentration of half-maximal effect
[10] = qHTS assay for identifying genotoxic compounds that show differential cytotoxicity against isogenic chicken DT40 cell lines with known DNA damage response pathways - Rad54/Ku70 mutant cell line (AID 743015); note: nearly all actives have a fitted effect of over 60% in size; note: potency is the fitted concentration of half-maximal effect
[11] = qHTS assay to identify small molecule antagonists of the androgen receptor (AR) signaling pathway - cell viability counter screen (AID 743033; note: nearly all actives have a fitted effect of over 45% in size)
[12] = qHTS assay to identify small molecule antagonists of the androgen receptor (AR) signaling pathway using the MDA cell line - cell viability counter screen (AID 743041; note: nearly all actives have a fitted effect of over 45% in size)
How it was run: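 Cytotoxicity counter screen: MDA-kb2 AR-luc cells, compound + R1881, 16 h, 37C, 0% CO2; CellTiter-Fluor added at 15.5 h, fluorescence read after 30 min.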

[13] = qHTS assay to test for compound auto fluorescence at 590 nm (red) in HEK293 cell free culture (AID 720683)
How it was run: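 Cell-free wells of DMEM with 10% FBS received compound, and intrinsic fluorescence was read at excitation/emission 540/590 nm. Values expressed as equivalence to Rose Bengal sodium.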

[14] = biological target: Glucocorticoid receptor (Homo sapiens) (UniProt P04150); experiment: qHTS assay to identify small molecule antagonists of the glucocorticoid receptor (GR) signaling pathway (AID 720692; active = well fitted inhibition curve with a large enough effect in the signal ratio in the repeat runs, not every such curve was filed as active; the % refers to the signal ratio)
Sequence of Glucocorticoid receptor (Homo sapiens) (P04150 whole entry, looked up): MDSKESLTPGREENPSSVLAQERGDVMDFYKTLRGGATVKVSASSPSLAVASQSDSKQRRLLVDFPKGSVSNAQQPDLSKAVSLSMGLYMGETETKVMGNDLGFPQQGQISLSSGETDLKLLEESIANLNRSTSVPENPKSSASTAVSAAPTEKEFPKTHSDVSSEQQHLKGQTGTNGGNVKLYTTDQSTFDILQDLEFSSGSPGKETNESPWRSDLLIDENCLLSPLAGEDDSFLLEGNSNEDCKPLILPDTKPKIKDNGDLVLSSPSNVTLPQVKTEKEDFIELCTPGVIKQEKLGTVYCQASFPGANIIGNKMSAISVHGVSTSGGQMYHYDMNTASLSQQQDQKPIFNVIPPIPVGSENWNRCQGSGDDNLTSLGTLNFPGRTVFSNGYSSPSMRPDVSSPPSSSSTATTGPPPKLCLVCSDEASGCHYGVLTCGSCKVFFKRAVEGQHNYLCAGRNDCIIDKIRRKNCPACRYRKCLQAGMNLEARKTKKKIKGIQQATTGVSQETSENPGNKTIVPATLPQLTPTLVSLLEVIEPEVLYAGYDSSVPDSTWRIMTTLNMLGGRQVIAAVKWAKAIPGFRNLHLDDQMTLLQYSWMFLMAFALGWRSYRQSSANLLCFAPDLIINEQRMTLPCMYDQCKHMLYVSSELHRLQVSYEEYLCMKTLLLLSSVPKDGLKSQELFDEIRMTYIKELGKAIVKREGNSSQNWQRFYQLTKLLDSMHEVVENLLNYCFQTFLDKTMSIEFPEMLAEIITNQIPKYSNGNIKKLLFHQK
How it was run: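 Antagonism was scored as loss of dexamethasone-driven (5 nM final) reporter signal in HeLa cells bearing a glucocorticoid response element–beta-lactamase construct, after 18 h compound exposure at 37 C and 2 h FRET substrate loading.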

[15] = biological target: Glucocorticoid receptor (Homo sapiens) (UniProt P04150); experiment: qHTS assay to identify small molecule agonists of the glucocorticoid receptor (GR) signaling pathway (AID 720691; active = well fitted activation curve with a large enough effect in the signal ratio in the repeat runs, not every such curve was filed as active; the % refers to the signal ratio)
How it was run: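 Steps: seed GR-bla HeLa cells, incubate 4 h at 37 C/5% CO2; pin-transfer DMSO-dissolved compounds; incubate 18 h at 37 C; add LiveBLAzer B/G FRET substrate; after 2 h at room temperature, measure fluorescence.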

[16] = biological target: Androgen receptor (Homo sapiens) (UniProt P10275); experiment: qHTS assay to identify small molecule agonists of the androgen receptor (AR) signaling pathway (AID 743036; active = well fitted activation curve with a large enough effect in the signal ratio in the repeat runs, with a control signal flat, not every such curve was filed as active; the % refers to the signal ratio)
Sequence of Androgen receptor (Homo sapiens) (P10275 whole entry, looked up): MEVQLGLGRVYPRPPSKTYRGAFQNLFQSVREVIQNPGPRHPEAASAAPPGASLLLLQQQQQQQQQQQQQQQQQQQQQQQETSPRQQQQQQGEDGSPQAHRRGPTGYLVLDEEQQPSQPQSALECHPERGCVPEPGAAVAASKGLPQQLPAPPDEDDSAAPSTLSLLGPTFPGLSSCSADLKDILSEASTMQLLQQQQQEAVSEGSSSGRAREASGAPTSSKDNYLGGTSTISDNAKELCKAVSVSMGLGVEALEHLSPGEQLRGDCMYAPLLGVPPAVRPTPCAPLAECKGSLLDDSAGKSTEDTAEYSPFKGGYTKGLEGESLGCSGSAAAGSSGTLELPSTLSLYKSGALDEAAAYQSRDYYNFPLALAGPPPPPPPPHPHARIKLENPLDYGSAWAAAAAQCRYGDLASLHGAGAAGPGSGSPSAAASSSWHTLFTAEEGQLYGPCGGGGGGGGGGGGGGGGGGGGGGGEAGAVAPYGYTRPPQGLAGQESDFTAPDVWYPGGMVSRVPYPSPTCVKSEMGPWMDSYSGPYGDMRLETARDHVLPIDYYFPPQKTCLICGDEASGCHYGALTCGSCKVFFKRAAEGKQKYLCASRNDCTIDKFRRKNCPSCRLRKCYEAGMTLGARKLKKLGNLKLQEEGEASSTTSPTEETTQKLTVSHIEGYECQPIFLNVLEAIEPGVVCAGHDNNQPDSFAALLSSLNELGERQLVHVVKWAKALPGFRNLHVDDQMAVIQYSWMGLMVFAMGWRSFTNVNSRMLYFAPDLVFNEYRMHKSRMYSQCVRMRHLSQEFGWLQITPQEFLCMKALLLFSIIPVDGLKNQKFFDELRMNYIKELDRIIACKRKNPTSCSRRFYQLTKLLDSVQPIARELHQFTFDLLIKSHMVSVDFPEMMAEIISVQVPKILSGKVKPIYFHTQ
How it was run: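 In this Tox21 qHTS, 2,000 HEK293 AR-bla cells per well were incubated with compounds for 16 h at 37C and 5% CO2. Fluorescence intensity was recorded 2 h after adding LiveBLAzer B/G FRET substrate at room temperature.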

[17] = biological target: Androgen receptor (Homo sapiens) (UniProt P10275); experiment: qHTS assay to identify small molecule agonists of the androgen receptor (AR) signaling pathway using the MDA cell line (AID 743040; note: potency is the fitted concentration of half-maximal effect; for all read-outs here: nearly all actives have a fitted effect of over 20% in size); settings: MDA-kb2 AR-luc cells, MMTV luciferase, 16 h; for activity change: stronger effect = higher value
How it was run: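 Luciferase read-out, ONE-Glo, 30 min RT. Cells: MDA-kb2 AR-luc, MMTV promoter with AR and GR response elements. Compound exposure 16 h, 37C, 0% CO2, after 5 h pre-incubation. qHTS agonist mode.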

[18] = biological target: Androgen receptor (Homo sapiens) (UniProt P10275); experiment: qHTS assay to identify small molecule antagonists of the androgen receptor (AR) signaling pathway using the MDA cell line (AID 743042; note: nearly all actives have a fitted effect of over 55% in size)
How it was run: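 MDA-kb2 breast carcinoma cells carrying MMTV-luciferase (AR/GR responsive) were co-treated with compounds and the agonist R1881 for 16 h at 37C. Inhibition read as ONE-Glo luminescence; CellTiter-Fluor fluorescence measured in parallel for cytotoxicity.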

[19] = biological target: Androgen receptor (Homo sapiens) (UniProt P10275); experiment: qHTS assay to identify small molecule antagonists of the androgen receptor (AR) signaling pathway (AID 743035; active = well fitted inhibition curve with a large enough effect in the signal ratio in the repeat runs, not every such curve was filed as active; the % refers to the signal ratio)
How it was run: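 Steps: seed AR-UAS-bla GripTite HEK293 cells, incubate 4 h at 37C; pin in test compound, then add agonist R1881; incubate 16 h at 37C; add LiveBLAzer B/G FRET substrate, 2 h at room temperature; read fluorescence.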

Structure (SMILES): CCOP(=S)(OCC)SCSC(C)(C)C
- outcome [1]: inactive
- outcome [2]: inactive
- outcome [3]: inactive
- Potency [4]: inactive
- outcome [5]: inactive
- Potency [6]: inactive
- Potency [7]: inactive
- Potency [8]: inactive
- Potency [9]: inactive
- Potency [10]: inactive
- Potency [11]: inactive
- Potency [12]: inactive

Structure (SMILES): COc1ccc(CO)cc1
- outcome [1]: inactive
- outcome [2]: inactive
- outcome [13]: inactive
- outcome [3]: inactive
- Potency [4]: inactive
- outcome [5]: inactive
- Potency [14]: inactive
- Potency [7]: inactive
- Potency [8]: inactive
- Potency [9]: inactive
- Potency [10]: inactive
- Potency [11]: inactive
- Potency [12]: inactive

Structure (SMILES): CC(C)(C#N)N=NC(C)(C)C#N
- outcome [1]: inactive
- outcome [2]: inactive
- outcome [13]: inactive
- outcome [3]: inactive
- Potency [4]: inactive
- outcome [5]: inactive
- outcome [15]: inactive
- Potency [7]: inactive
- Potency [8]: inactive
- Potency [9]: inactive
- Potency [10]: inactive
- Potency [11]: inactive
- Potency [12]: inactive

Structure (SMILES): c1ccc(C2CO2)cc1 (stereo not drawn)
- outcome [1]: inactive
- outcome [2]: inactive
- outcome [13]: inactive
- outcome [3]: inactive
- Potency [4]: inactive
- outcome [5]: inactive
- Potency [6]: inactive
- outcome [15]: inactive
- Potency [7]: inactive
- Potency [8]: inactive
- Potency [9]: inactive
- Potency [10]: inactive
- Potency [11]: inactive
- Potency [12]: inactive

Structure (SMILES): CC(C)CON=O
- outcome [1]: inactive
- outcome [2]: inactive
- outcome [13]: inactive
- outcome [3]: inactive
- Potency [4]: inactive
- outcome [5]: inactive
- Potency [6]: inactive
- outcome [15]: inactive
- Potency [7]: inactive
- Potency [8]: inactive
- Potency [9]: inactive
- Potency [10]: inactive
- Potency [11]: inactive
- Potency [12]: inactive

Structure (SMILES): CNC(=O)Oc1cccc2c1OC(C)(C)C2
- outcome [1]: inactive
- outcome [2]: inactive
- outcome [3]: inactive
- Potency [4]: inactive
- outcome [5]: inactive
- Potency [6]: inactive
- Potency [7]: inactive
- Potency [8]: inactive
- Potency [9]: inactive and 24.3 µM (active)
- Potency [10]: inactive
- Potency [11]: inactive
- Potency [16]: inactive
- activity change ([17]; at 70.3 µM (top of the series)): 1.41% (inactive)
- activity change ([17]; at 95 µM (top of the series)): 1.74% (inactive)
- Potency [12]: inactive
- Potency [18]: inactive

Structure (SMILES): Cc1cc(Cl)ccc1N=CN(C)C
- outcome [1]: inactive
- outcome [2]: inactive
- outcome [13]: inactive
- outcome [3]: inactive
- Potency [4]: inactive
- outcome [5]: inactive
- Potency [7]: inactive
- Potency [8]: inactive
- Potency [9]: inactive
- Potency [10]: inactive
- Potency [11]: inactive
- Potency [12]: inactive

Structure (SMILES): Nc1ccc2ccccc2c1
- outcome [1]: inactive
- outcome [2]: inactive
- outcome [13]: inactive
- outcome [3]: inactive
- Potency [4]: inactive
- outcome [5]: inactive
- Potency [6]: inactive
- Potency [7]: inactive
- Potency [8]: inactive
- Potency [9]: inactive and 68.6 µM (active)
- Potency [10]: inactive
- Potency [11]: inactive
- Potency [12]: inactive

Structure (SMILES): [Cl-].[Cl-].[Cl-].[Fe+3]
- outcome [1]: inactive
- outcome [2]: inactive
- outcome [3]: inactive
- Potency [4]: inactive
- outcome [5]: inactive
- Potency [6]: inactive
- Potency [7]: inactive
- Potency [8]: inactive
- Potency [9]: inactive
- Potency [10]: inactive
- Potency [11]: inactive
- Potency [12]: inactive

Structure (SMILES): S=c1[nH]c2ccccc2[nH]1
- outcome [1]: inactive
- outcome [2]: inactive
- outcome [13]: inactive
- outcome [3]: inactive
- Potency [4]: inactive
- outcome [5]: inactive
- Potency [7]: inactive
- Potency [8]: inactive
- Potency [9]: inactive
- Potency [10]: inactive
- Potency [11]: inactive
- Potency [19]: inactive
- Potency [16]: inactive
- Potency [17]: 3.86 µM (active)
- activity change ([17]; at 70.3 µM (top of the series)): -1.99% (inactive)
- Potency [12]: inactive
- Potency [18]: inactive

Structure (SMILES): CC(C)(O)C(=O)Nc1ccc([N+](=O)[O-])c(C(F)(F)F)c1
- outcome [1]: inactive
- outcome [2]: inactive
- outcome [3]: inactive
- Potency [4]: inactive
- outcome [5]: inactive
- Potency [6]: inactive
- Potency [7]: inactive
- Potency [8]: 55.6 µM (active) and 5.62 µM (active)
- Potency [9]: 49.5 µM (active) and 6.31 µM (active)
- Potency [10]: 19.7 µM (active) and 5.01 µM (active)

Structure (SMILES): O=C(O)CF
- outcome [1]: inactive
- outcome [2]: inactive
- outcome [13]: inactive
- outcome [3]: inactive
- Potency [4]: inactive
- outcome [5]: inactive
- Potency [6]: inactive
- Potency [7]: inactive
- Potency [8]: inactive
- Potency [9]: inactive
- Potency [10]: inactive
- Potency [11]: inactive
- Potency [12]: inactive

Structure (SMILES): ClC(Cl)(Cl)Br
- outcome [1]: inactive
- outcome [2]: inactive
- outcome [3]: inactive
- Potency [4]: inactive
- outcome [5]: inactive
- Potency [6]: inactive
- outcome [15]: inactive
- Potency [14]: inactive
- Potency [7]: inactive
- Potency [8]: inactive
- Potency [9]: inactive
- Potency [10]: inactive
- Potency [11]: inactive
- Potency [12]: inactive

Structure (SMILES): OC(c1ccc(Cl)cc1)(c1cncnc1)c1ccccc1Cl (stereo not drawn)
- outcome [1]: inactive
- outcome [2]: inactive
- outcome [3]: inactive
- Potency [4]: inactive
- outcome [5]: inactive
- Potency [7]: inactive
- Potency [8]: 10.9 µM (active)
- Potency [9]: 35 µM (active) and 6.86 µM (active)
- Potency [10]: 49.4 µM (active) and 6.11 µM (active)
- Potency [12]: inactive
